The whole screen tested about 5,500 compounds, of which about 2,000 (36%) were called active. Another 18% or so got no clear call; they are omitted. No stated cut-off is given here; in the data, active means normalized growth mostly below about 0.91 (no sharp cut-off); inconclusive means no clear call, values can overlap the other calls; inactive means mostly above about 0.92. The list shows a part of the results.
Experiment: chemical genetic growth profiling, strain panel (AID 1159580);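 further: tested at 20 µM; growth read once vehicle control cultures reached saturation at 30 °C; 1 = growth at the plate median or of vehicle wells; lower values mean less growth of the strain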
Details: growth OD

Measured: normalized growth

COc1ccc(C(=O)c2ccc(O)cc2)c(O)c1O
inactive: S. cerevisiae deletion strains, locus YAL013W, strain DEP1, hits give low values 1.04 | S. cerevisiae deletion strains, locus YAL021C, strain ccr4, hits give low values 0.963 | S. cerevisiae deletion strains, locus YAL026C, strain drs2, hits give low values 0.961 | S. cerevisiae deletion strains, locus YAL030W, strain snc1, hits give low values 0.967 | S. cerevisiae deletion strains, locus YBL061C, strain skt5, hits give low values 0.97 | S. cerevisiae deletion strains, locus YBR009C, strain hhf1, hits give low values 0.951 | S. cerevisiae deletion strains, locus YBR021W, strain FUR4, hits give low values 1.02 | S. cerevisiae deletion strains, locus YBR023C, strain chs3, hits give low values 0.968 | S. cerevisiae deletion strains, locus YBR171W, strain sec66, hits give low values 0.965 | S. cerevisiae deletion strains, locus YBR229C, strain ROT2, hits give low values 1.02 | S. cerevisiae deletion strains, locus YBR231C, strain swc5, hits give low values 0.96 | S. cerevisiae deletion strains, locus YBR279W, strain paf1, hits give low values 0.974 | S. cerevisiae deletion strains, locus YCL011C, strain gbp2, hits give low values 0.961 | S. cerevisiae deletion strains, locus YCL016C, strain dcc1, hits give low values 0.974 | S. cerevisiae deletion strains, locus YCL029C, strain bik1, hits give low values 0.993 | S. cerevisiae deletion strains, locus YCL061C, strain MRC1, hits give low values 0.984 | S. cerevisiae deletion strains, locus YCL069W, strain vba3, hits give low values 0.98 | S. cerevisiae deletion strains, locus YCR088W, strain abp1, hits give low values 0.973 | S. cerevisiae deletion strains, locus YDL005C, strain med2, hits give low values 0.968 | S. cerevisiae deletion strains, locus YDL035C, strain GPR1, hits give low values 1.04 | S. cerevisiae deletion strains, locus YDL040C, strain nat1, hits give low values 0.972 | S. cerevisiae deletion strains, locus YDL074C, strain BRE1, hits give low values 1.01 | S. cerevisiae deletion strains, locus YDL101C, strain DUN1, hits give low values 1.02 | S. cerevisiae deletion strains, locus YDL134C, strain PPH21, hits give low values 1.01 | S. cerevisiae deletion strains, locus YDL185W, strain tfp1, hits give low values 0.995 | S. cerevisiae deletion strains, locus YDL192W, strain arf1, hits give low values 0.997 | S. cerevisiae deletion strains, locus YDR001C, strain nth1, hits give low values 0.973 | S. cerevisiae deletion strains, locus YDR069C, strain doa4, hits give low values 0.928 | S. cerevisiae deletion strains, locus YDR101C, strain arx1, hits give low values 1 | S. cerevisiae deletion strains, locus YDR137W, strain rgp1, hits give low values 0.975 | S. cerevisiae deletion strains, locus YDR159W, strain sac3, hits give low values 0.959 | S. cerevisiae deletion strains, locus YDR162C, strain NBP2, hits give low values 1.04 | S. cerevisiae deletion strains, locus YDR195W, strain ref2 0.969 | S. cerevisiae deletion strains, locus YDR297W, strain sur2, hits give low values 0.969 | S. cerevisiae deletion strains, locus YDR318W, strain mcm21, hits give low values 0.997 | S. cerevisiae deletion strains, locus YDR334W, strain swr1, hits give low values 0.952 | S. cerevisiae deletion strains, locus YDR335W, strain msn5, hits give low values 0.983 | S. cerevisiae deletion strains, locus YDR388W, hits give low values 0.985 | S. cerevisiae deletion strains, locus YDR392W, strain spt3, hits give low values 0.852 | S. cerevisiae deletion strains, locus YDR502C, strain sam2, hits give low values 0.968 | S. cerevisiae deletion strains, locus YEL003W, strain gim4, hits give low values 0.962 | S. cerevisiae deletion strains, locus YEL037C, strain rad23, hits give low values 0.965 | S. cerevisiae deletion strains, locus YEL061C, strain CIN8 (second series), hits give low values 0.955 | S. cerevisiae deletion strains, locus YEL061C, strain CIN8, hits give low values 1.01 | S. cerevisiae deletion strains, locus YER015W, strain faa2, hits give low values 0.961 | S. cerevisiae deletion strains, locus YER016W, strain bim1, hits give low values 0.978 | S. cerevisiae deletion strains, locus YER110C, hits give low values 0.983 | S. cerevisiae deletion strains, locus YER111C, strain swi4, hits give low values 0.963 | S. cerevisiae deletion strains, locus YER155C, strain BEM2 (second series), hits give low values 0.911 | S. cerevisiae deletion strains, locus YER155C, strain BEM2, hits give low values 1.02 | S. cerevisiae deletion strains, locus YER167W, strain BCK2, hits give low values 1.02 | S. cerevisiae deletion strains, locus YFR010W, strain ubp6, hits give low values 0.942 | S. cerevisiae deletion strains, locus YGL078C, strain dbp3, hits give low values 0.961 | S. cerevisiae deletion strains, locus YGL086W, strain mad1, hits give low values 0.992 | S. cerevisiae deletion strains, locus YGL167C, strain pmr1, hits give low values 0.952 | S. cerevisiae deletion strains, locus YGL173C, strain kem1, hits give low values 0.969 | S. cerevisiae deletion strains, locus YGL227W, strain vid30, hits give low values 0.937 | S. cerevisiae deletion strains, locus YGL240W, strain doc1, hits give low values 0.94 | S. cerevisiae deletion strains, locus YGL248W, strain PDE1, hits give low values 0.986 | S. cerevisiae deletion strains, locus YGL253W, strain hxk2, hits give low values 0.984 | S. cerevisiae deletion strains, locus YGR135W, strain pre9, hits give low values 0.95 | S. cerevisiae deletion strains, locus YGR252W, strain gcn5, hits give low values 0.893 | S. cerevisiae deletion strains, locus YHR013C, strain ard1, hits give low values 0.916 | S. cerevisiae deletion strains, locus YHR027C, strain rpn1, hits give low values 0.988 | S. cerevisiae deletion strains, locus YHR079C, strain IRE1 (second series), hits give low values 0.985 | S. cerevisiae deletion strains, locus YHR094C, strain hxt1, hits give low values 0.978 | S. cerevisiae deletion strains, locus YHR129C, strain ARP1, hits give low values 1.01 | S. cerevisiae deletion strains, locus YHR142W, strain chs7, hits give low values 0.987 | S. cerevisiae deletion strains, locus YHR200W, strain rpn10, hits give low values 0.973 | S. cerevisiae deletion strains, locus YIL066C, strain RNR3, hits give low values 1.03 | S. cerevisiae deletion strains, locus YIL073C, strain SPO22, hits give low values 0.992 | S. cerevisiae deletion strains, locus YIL125W, strain kgd1, hits give low values 1 | S. cerevisiae deletion strains, locus YIR030C, strain dcg1, hits give low values 0.994 | S. cerevisiae deletion strains, locus YJL092W, strain hpr5, hits give low values 0.978 | S. cerevisiae deletion strains, locus YJL095W, strain BCK1 (second series), hits give low values 0.977 | S. cerevisiae deletion strains, locus YJL095W, strain BCK1, hits give low values 0.986 | S. cerevisiae deletion strains, locus YJL115W, strain asf1, hits give low values 0.985 | S. cerevisiae deletion strains, locus YJL129C, strain trk1, hits give low values 0.935 | S. cerevisiae deletion strains, locus YJL134W, strain LCB3, hits give low values 1.02 | S. cerevisiae deletion strains, locus YJL154C, strain vps35, hits give low values 0.972 | S. cerevisiae deletion strains, locus YJL164C, strain tpk1, hits give low values 0.979 | S. cerevisiae deletion strains, locus YJL166W, strain qcr8, hits give low values 0.972 | S. cerevisiae deletion strains, locus YJL168C, strain set2, hits give low values 1 | S. cerevisiae deletion strains, locus YJL187C, strain SWE1 (second series), hits give low values 0.998 | S. cerevisiae deletion strains, locus YJL187C, strain SWE1, hits give low values 0.968 | S. cerevisiae deletion strains, locus YKL009W, strain mrt4, hits give low values 1.01 | S. cerevisiae deletion strains, locus YKL068W, hits give low values 0.991 | S. cerevisiae deletion strains, locus YKL085W, strain MDH1 (second series), hits give low values 1 | S. cerevisiae deletion strains, locus YKL085W, strain MDH1, hits give low values 1 | S. cerevisiae deletion strains, locus YKL160W, strain elf1, hits give low values 0.994 | S. cerevisiae deletion strains, locus YKR001C, strain vps1, hits give low values 1 | S. cerevisiae deletion strains, locus YKR026C, strain gcn3, hits give low values 0.948 | S. cerevisiae deletion strains, locus YKR091W, strain srl3, hits give low values 0.972 | S. cerevisiae deletion strains, locus YLL001W, strain dnm1, hits give low values 0.986 | S. cerevisiae deletion strains, locus YLL026W, hits give low values 0.978 | S. cerevisiae deletion strains, locus YLL041C, strain sdh2, hits give low values 0.992 | S. cerevisiae deletion strains, locus YLR027C, strain aat2, hits give low values 0.965 | S. cerevisiae deletion strains, locus YLR039C, strain RIC1, hits give low values 1.12 | S. cerevisiae deletion strains, locus YLR058C, strain SHM2, hits give low values 1.01 | S. cerevisiae deletion strains, locus YLR102C, strain apc9, hits give low values 0.966 | S. cerevisiae deletion strains, locus YLR221C, strain rsa3, hits give low values 0.933 | S. cerevisiae deletion strains, locus YLR258W, strain gsy2, hits give low values 0.969 | S. cerevisiae deletion strains, locus YLR262C, strain YPT6 (second series), hits give low values 0.936 | S. cerevisiae deletion strains, locus YLR268W, strain sec22, hits give low values 1.01 | S. cerevisiae deletion strains, locus YLR320W, strain mms22, hits give low values 0.968 | S. cerevisiae deletion strains, locus YLR330W, strain CHS5, hits give low values 1.02 | S. cerevisiae deletion strains, locus YLR342W, strain FKS1 (second series), hits give low values 1.02 | S. cerevisiae deletion strains, locus YLR342W, strain FKS1, hits give low values 0.952 | S. cerevisiae deletion strains, locus YLR357W, strain rsc2, hits give low values 0.909 | S. cerevisiae deletion strains, locus YLR370C, strain arc18, hits give low values 0.968 | S. cerevisiae deletion strains, locus YLR371W, strain rom2, hits give low values 0.982 | S. cerevisiae deletion strains, locus YLR384C, strain iki3, hits give low values 0.984 | S. cerevisiae deletion strains, locus YLR418C, strain cdc73, hits give low values 0.986 | S. cerevisiae deletion strains, locus YML016C, strain PPZ1, hits give low values 1.02 | S. cerevisiae deletion strains, locus YML032C, strain rad52, hits give low values 0.97 | S. cerevisiae deletion strains, locus YML120C, strain ndi1, hits give low values 0.954 | S. cerevisiae deletion strains, locus YML124C, strain tub3, hits give low values 0.981 | S. cerevisiae deletion strains, locus YMR058W, strain fet3, hits give low values 0.94 | S. cerevisiae deletion strains, locus YMR078C, strain ctf18, hits give low values 0.971 | S. cerevisiae deletion strains, locus YMR125W, strain sto1, hits give low values 0.97 | S. cerevisiae deletion strains, locus YMR129W, hits give low values 0.965 | S. cerevisiae deletion strains, locus YMR205C, strain PFK2, hits give low values 0.946 | S. cerevisiae deletion strains, locus YMR223W, strain ubp8, hits give low values 0.978 | S. cerevisiae deletion strains, locus YMR231W, strain pep5, hits give low values 0.979 | S. cerevisiae deletion strains, locus YMR307W, strain GAS1, hits give low values 0.992 | S. cerevisiae deletion strains, locus YNL067W, strain RPL9B, hits give low values 0.998 | S. cerevisiae deletion strains, locus YNL071W, strain lat1, hits give low values 0.984 | S. cerevisiae deletion strains, locus YNL153C, strain GIM3, hits give low values 0.985 | S. cerevisiae deletion strains, locus YNL209W, strain ssb2, hits give low values 0.975 | S. cerevisiae deletion strains, locus YNL233W, strain BNI4, hits give low values 0.989 | S. cerevisiae deletion strains, locus YNL248C, strain rpa49, hits give low values 0.995 | S. cerevisiae deletion strains, locus YNL250W, strain rad50, hits give low values 0.981 | S. cerevisiae deletion strains, locus YNL271C, strain bni1, hits give low values 0.984 | S. cerevisiae deletion strains, locus YNL298W, strain CLA4, hits give low values 0.991 | S. cerevisiae deletion strains, locus YNL307C, strain MCK1, hits give low values 0.97 | S. cerevisiae deletion strains, locus YNL322C, strain KRE1 (second series), hits give low values 0.952 | S. cerevisiae deletion strains, locus YNR049C, strain mso1, hits give low values 0.972 | S. cerevisiae deletion strains, locus YNR052C, strain pop2, hits give low values 0.979 | S. cerevisiae deletion strains, locus YOL006C, strain TOP1, hits give low values 1.15 | S. cerevisiae deletion strains, locus YOL012C, strain htz1 1.45 | S. cerevisiae deletion strains, locus YOL147C, strain pex11, hits give low values 0.994 | S. cerevisiae deletion strains, locus YOR001W, strain rrp6, hits give low values 1 | S. cerevisiae deletion strains, locus YOR061W, strain CKA2, hits give low values 1.03 | S. cerevisiae deletion strains, locus YOR069W, strain VPS5, hits give low values 1.01 | S. cerevisiae deletion strains, locus YOR070C, strain gyp1, hits give low values 0.973 | S. cerevisiae deletion strains, locus YOR080W, strain dia2, hits give low values 0.97 | S. cerevisiae deletion strains, locus YOR083W, strain WHI5, hits give low values 0.992 | S. cerevisiae deletion strains, locus YOR106W, strain vam3, hits give low values 0.964 | S. cerevisiae deletion strains, locus YOR136W, strain idh2, hits give low values 0.985 | S. cerevisiae deletion strains, locus YOR144C, strain elg1, hits give low values 0.998 | S. cerevisiae deletion strains, locus YOR184W, strain ser1, hits give low values 1.05 | S. cerevisiae deletion strains, locus YOR265W, strain rbl2, hits give low values 0.979 | S. cerevisiae deletion strains, locus YOR270C, strain vph1, hits give low values 0.957 | S. cerevisiae deletion strains, locus YOR290C, strain snf2, hits give low values 0.9 | S. cerevisiae deletion strains, locus YOR316C, strain cot1, hits give low values 0.971 | S. cerevisiae deletion strains, locus YPL051W, strain arl3, hits give low values 0.993 | S. cerevisiae deletion strains, locus YPL055C, strain LGE1, hits give low values 1.05 | S. cerevisiae deletion strains, locus YPL078C, strain atp4, hits give low values 0.986 | S. cerevisiae deletion strains, locus YPL106C, strain sse1, hits give low values 0.889 | S. cerevisiae deletion strains, locus YPL240C, strain hsp82, hits give low values 0.995 | S. cerevisiae deletion strains, locus YPL241C, strain CIN2, hits give low values 1.02 | S. cerevisiae deletion strains, locus YPR119W, strain clb2, hits give low values 0.971 | S. cerevisiae deletion strains, locus YPR141C, strain kar3, hits give low values 1.01 | S. cerevisiae deletion strains, locus YPR163C, strain tif3, hits give low values 0.983 | S. cerevisiae deletion strains, locus YPR167C, strain met16, hits give low values 0.981 | S. cerevisiae deletion strains, strain wtn01, hits give low values 0.993 | S. cerevisiae strains, strain wild type, hits give low values 1.04
